Laboratory results reported in the supplement of paper PMC10037445.
The full ranking holds about 2,900 compounds; the median of “NF-kB SEAP reporter activity, fold change vs agonist alone” is about 0.99, and the highest 2% start at about 2.6. The list comes from a sample in which the highest values are over-represented; it also holds similar structures and randomly drawn compounds.

How the values were obtained:
RAW-Dual [1] = test: NF-kB SEAP reporter activity, fold change vs agonist alone; cytotoxicity flag (confluency mask): cytotoxic (confluency <70% of control); higher = enhanced NF-kB activity
In short: (§1)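 Supernatant from RAW-Dual macrophages was read after 20 hours for IRF by QuantiLuc luminescence and for NF-κB by QuantiBlue absorbance at 620 nm. The cells (50,000 cells/well in DMEM, 384-well plates, 37 °C, 5% CO2) had received 50 nL of library stock by pin tool and, 1 h later, a PRR agonist. Reporter activity is expressed relative to agonist-alone wells as fold change, and wells were flagged cytotoxic if IncuCyte confluency was under 70% of agonist controls in both mask sets.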

RAW-Dual [2] = test: NF-kB SEAP reporter activity, fold change vs agonist alone; higher = enhanced NF-kB activity
In short: as §1

RAW-Dual [3] = test: NF-kB SEAP reporter activity, fold change vs agonist alone; cytotoxicity flag (confluency mask): not cytotoxic; higher = enhanced NF-kB activity
In short: as §1

[4] = agonist: ODN 1826 (TLR9) 0.5 ug/mL
[5] = agonist: Pam2CSK4 (TLR2/6) 0.1 ug/mL
[6] = agonist: Pam3CSK4 (TLR2/1) 0.1 ug/mL
[7] = library stock concentration (final ~1000-fold dilution): 10 mM, cytotoxicity flag (confluency mask): not cytotoxic, agonist: Imiquimod (TLR7) […]
[8] = library stock concentration (final ~1000-fold dilution): 10 mM, cytotoxicity flag (confluency mask): not cytotoxic, agonist: MPLA (TLR4) […]
[9] = library stock concentration (final ~1000-fold dilution): 10 mM water, cytotoxicity flag (confluency mask): not cytotoxic, agonist: Imiquimod (TLR7) […]
[10] = library stock concentration (final ~1000-fold dilution): 10 mM water, cytotoxicity flag (confluency mask): not cytotoxic, agonist: MPLA (TLR4) […]

What does the source list for `Cl.NCCOCCOCCNC(=O)Cc1ccc(Nc2nc(NCc3ccc(F)cc3)nc(NCC3CCCCC3)n2)cc1` (library stock concentration (final ~1000-fold dilution): 10 mM)?
NF-kB SEAP reporter activity (RAW-Dual [1]; agonist: LPS (TLR4) 0.1 ug/mL): 0.643; NF-kB SEAP reporter activity (RAW-Dual [1]; [4]): 0.852; NF-kB SEAP reporter activity (RAW-Dual [1]; [5]): 0.738; NF-kB SEAP reporter activity (RAW-Dual [1]; [6]): 0.911

How did the “NF-kB SEAP reporter activity” value (RAW-Dual [2]; library stock concentration (final ~1000-fold dilution): 10 mM, cytotoxicity flag (confluency mask): cytotoxic (confluency <70% of control), agonist: Imiquimod (TLR7) […]) turn out when `Cl.NCCOCCOCCNC(=O)Cc1ccc(Nc2nc(NCc3ccc(F)cc3)nc(NCC3CCCCC3)n2)cc1` was run?
The value was 1.05.

And the “NF-kB SEAP reporter activity” value (RAW-Dual [2]; library stock concentration (final ~1000-fold dilution): 10 mM, cytotoxicity flag (confluency mask): cytotoxic (confluency <70% of control), agonist: MPLA (TLR4) […])?
Its value is 1.59.

`O=C(Nc1nccs1)C(c1cc(F)ccc1O)N1Cc2ccccc2C1=O` (stereo unspecified) was tested. Which “NF-kB SEAP reporter activity” value (RAW-Dual [2]; [7]) did it give?
Its value is 0.944.

And the “NF-kB SEAP reporter activity” value (RAW-Dual [2]; [8])?
Its value is 0.982.

With `O=C(Nc1nccs1)C(c1cc(F)ccc1O)N1Cc2ccccc2C1=O` (stereo unspecified) (library stock concentration (final ~1000-fold dilution): 10 mM) as the molecule, how does the “NF-kB SEAP reporter activity” value (RAW-Dual [3]; agonist: LPS (TLR4) 0.1 ug/mL) read?
The value was 0.902.

And the “NF-kB SEAP reporter activity” value (RAW-Dual [3]; [4])?
Its value is 0.989.

And the “NF-kB SEAP reporter activity” value (RAW-Dual [3]; [5])?
The value was 0.865.

What about the “NF-kB SEAP reporter activity” value (RAW-Dual [3]; [6]) of the same molecule?
Its value is 1.02.

Which “NF-kB SEAP reporter activity” value (RAW-Dual [3]; agonist: LPS (TLR4) 0.1 ug/mL) does the source give for `CCOC(=O)CC(=O)O` (library stock concentration (final ~1000-fold dilution): 10 mM water) here?
The value was 1.31.

What about the “NF-kB SEAP reporter activity” value (RAW-Dual [3]; [4]) of the same molecule?
The value was 1.09.

What about the “NF-kB SEAP reporter activity” value (RAW-Dual [3]; [5]) of the same molecule?
The value was 1.18.

What about the “NF-kB SEAP reporter activity” value (RAW-Dual [3]; [6]) of the same molecule?
Its value is 1.03.

With `CCOC(=O)CC(=O)O` as the molecule, how does the “NF-kB SEAP reporter activity” value (RAW-Dual [2]; [9]) read?
Its value is 0.955.

And the “NF-kB SEAP reporter activity” value (RAW-Dual [2]; [10])?
Its value is 1.

Which “NF-kB SEAP reporter activity” value (RAW-Dual [3]; agonist: LPS (TLR4) 0.1 ug/mL) does the source give for `CCCCOc1cc(C(=O)NCCN(CC)CC)c2ccccc2n1.Cl` (library stock concentration (final ~1000-fold dilution): 10 mM) here?
The value was 0.994.

What about the “NF-kB SEAP reporter activity” value (RAW-Dual [3]; [4]) of the same molecule?
The value was 0.959.

And the “NF-kB SEAP reporter activity” value (RAW-Dual [3]; [5])?
Its value is 0.866.

What about the “NF-kB SEAP reporter activity” value (RAW-Dual [3]; [6]) of the same molecule?
Its value is 1.09.

What does the source list for `CCCCOc1cc(C(=O)NCCN(CC)CC)c2ccccc2n1.Cl`?
NF-kB SEAP reporter activity (RAW-Dual [2]; [7]): 1.57; NF-kB SEAP reporter activity (RAW-Dual [2]; [8]): 1.01

Which results are given for `CN1CCOC(c2ccccc2)c2ccccc2C1.Cl` (stereo unspecified)?
NF-kB SEAP reporter activity (RAW-Dual [2]; [9]): 1.12; NF-kB SEAP reporter activity (RAW-Dual [2]; [10]): 1.03

How did the “NF-kB SEAP reporter activity” value (RAW-Dual [3]; agonist: LPS (TLR4) 0.1 ug/mL) turn out when `CN1CCOC(c2ccccc2)c2ccccc2C1.Cl` (stereo unspecified) (library stock concentration (final ~1000-fold dilution): 10 mM water) was run?
Its value is 1.36.

What about the “NF-kB SEAP reporter activity” value (RAW-Dual [3]; [4]) of the same molecule?
The value was 0.943.

And the “NF-kB SEAP reporter activity” value (RAW-Dual [3]; [5])?
The value was 1.05.

And the “NF-kB SEAP reporter activity” value (RAW-Dual [3]; [6])?
Its value is 0.969.

Which “NF-kB SEAP reporter activity” value (RAW-Dual [3]; agonist: LPS (TLR4) 0.1 ug/mL) does the source give for `COc1ccc(S(=O)(=O)N(CCO)c2ccccc2CN(C)CC=Cc2ccc(Cl)cc2)cc1` (library stock concentration (final ~1000-fold dilution): 10 mM) here?
Its value is 0.958.

What about the “NF-kB SEAP reporter activity” value (RAW-Dual [3]; [4]) of the same molecule?
The value was 0.257.

And the “NF-kB SEAP reporter activity” value (RAW-Dual [3]; [5])?
The value was 0.537.

And the “NF-kB SEAP reporter activity” value (RAW-Dual [3]; [6])?
Its value is 0.372.

Which “NF-kB SEAP reporter activity” value (RAW-Dual [2]; [7]) does the source give for `COc1ccc(S(=O)(=O)N(CCO)c2ccccc2CN(C)CC=Cc2ccc(Cl)cc2)cc1` here?
Its value is 0.802.

And the “NF-kB SEAP reporter activity” value (RAW-Dual [2]; [8])?
The value was 1.07.

For `COc1ccc(S(=O)(=O)N(C(C)=O)c2ccccc2/C=C/c2cc[n+]([O-])cc2)cc1` (library stock concentration (final ~1000-fold dilution): 10 mM), which “NF-kB SEAP reporter activity” value (RAW-Dual [3]; agonist: LPS (TLR4) 0.1 ug/mL) is on record?
The value was 1.85.

And the “NF-kB SEAP reporter activity” value (RAW-Dual [3]; [4])?
Its value is 2.59.

And the “NF-kB SEAP reporter activity” value (RAW-Dual [3]; [5])?
Its value is 1.94.

And the “NF-kB SEAP reporter activity” value (RAW-Dual [3]; [6])?
The value was 1.43.

`COc1ccc(S(=O)(=O)N(C(C)=O)c2ccccc2/C=C/c2cc[n+]([O-])cc2)cc1` was tested. Which “NF-kB SEAP reporter activity” value (RAW-Dual [2]; [7]) did it give?
Its value is 2.17.

What about the “NF-kB SEAP reporter activity” value (RAW-Dual [2]; [8]) of the same molecule?
Its value is 1.61.

For `C=C1C(CO)C(O)CC1n1cnc2c(=O)nc(N)[nH]c21` (stereo unspecified) (library stock concentration (final ~1000-fold dilution): 10 mM), which “NF-kB SEAP reporter activity” value (RAW-Dual [3]; agonist: LPS (TLR4) 0.1 ug/mL) is on record?
Its value is 1.32.

What about the “NF-kB SEAP reporter activity” value (RAW-Dual [3]; [4]) of the same molecule?
The value was 0.996.

What about the “NF-kB SEAP reporter activity” value (RAW-Dual [3]; [5]) of the same molecule?
The value was 1.37.

What about the “NF-kB SEAP reporter activity” value (RAW-Dual [3]; [6]) of the same molecule?
Its value is 0.846.

With `C=C1C(CO)C(O)CC1n1cnc2c(=O)nc(N)[nH]c21` (stereo unspecified) as the molecule, how does the “NF-kB SEAP reporter activity” value (RAW-Dual [2]; [8]) read?
The value was 1.07.

What does the source list for `CNC1C(O)C(OC2C(NC(=O)C(O)CN)CC(N)C(OC3OC(CN)C(O)C(O)C3O)C2O)OCC1(C)O.O=S(=O)(O)O` (stereo unspecified) (library stock concentration (final ~1000-fold dilution): 10 mM water)?
NF-kB SEAP reporter activity (RAW-Dual [3]; agonist: LPS (TLR4) 0.1 ug/mL): 1.03; NF-kB SEAP reporter activity (RAW-Dual [3]; [4]): 1.09; NF-kB SEAP reporter activity (RAW-Dual [3]; [5]): 1.3; NF-kB SEAP reporter activity (RAW-Dual [3]; [6]): 1.14

What does the source list for `CNC1C(O)C(OC2C(NC(=O)C(O)CN)CC(N)C(OC3OC(CN)C(O)C(O)C3O)C2O)OCC1(C)O.O=S(=O)(O)O` (stereo unspecified)?
NF-kB SEAP reporter activity (RAW-Dual [2]; [9]): 0.944; NF-kB SEAP reporter activity (RAW-Dual [2]; [10]): 1.01

What does the source list for `COc1ccc(C(NC(=O)c2cnc(-c3cccnn3)nc2O)c2ccc(OC)cc2)cc1`?
NF-kB SEAP reporter activity (RAW-Dual [2]; [7]): 0.974; NF-kB SEAP reporter activity (RAW-Dual [2]; [8]): 1.03

With `COc1ccc(C(NC(=O)c2cnc(-c3cccnn3)nc2O)c2ccc(OC)cc2)cc1` (library stock concentration (final ~1000-fold dilution): 10 mM) as the molecule, how does the “NF-kB SEAP reporter activity” value (RAW-Dual [3]; agonist: LPS (TLR4) 0.1 ug/mL) read?
Its value is 2.9.

What about the “NF-kB SEAP reporter activity” value (RAW-Dual [3]; [4]) of the same molecule?
The value was 0.861.

And the “NF-kB SEAP reporter activity” value (RAW-Dual [3]; [5])?
Its value is 0.898.

And the “NF-kB SEAP reporter activity” value (RAW-Dual [3]; [6])?
The value was 1.02.

For `O=C(O)c1ccc(Br)c(O)c1`, which “NF-kB SEAP reporter activity” value (RAW-Dual [2]; [8]) is on record?
Its value is 1.11.

What does the source list for `O=C(O)c1ccc(Br)c(O)c1` (library stock concentration (final ~1000-fold dilution): 10 mM)?
NF-kB SEAP reporter activity (RAW-Dual [3]; agonist: LPS (TLR4) 0.1 ug/mL): 1.11; NF-kB SEAP reporter activity (RAW-Dual [3]; [4]): 0.975; NF-kB SEAP reporter activity (RAW-Dual [3]; [5]): 1.09; NF-kB SEAP reporter activity (RAW-Dual [3]; [6]): 0.729

Which results are given for `O=C(/C=C/c1ccc(O)c(O)c1)O[C@@H]1CC(O)(C(=O)O)C[C@@H](OC(=O)/C=C/c2ccc(O)c(O)c2)C1O` (stereo partly specified) (library stock concentration (final ~1000-fold dilution): 10 mM)?
NF-kB SEAP reporter activity (RAW-Dual [3]; agonist: LPS (TLR4) 0.1 ug/mL): 1.24; NF-kB SEAP reporter activity (RAW-Dual [3]; [4]): 1.04; NF-kB SEAP reporter activity (RAW-Dual [3]; [5]): 1.11; NF-kB SEAP reporter activity (RAW-Dual [3]; [6]): 1.18

What does the source list for `O=C(/C=C/c1ccc(O)c(O)c1)O[C@@H]1CC(O)(C(=O)O)C[C@@H](OC(=O)/C=C/c2ccc(O)c(O)c2)C1O` (stereo partly specified)?
NF-kB SEAP reporter activity (RAW-Dual [2]; [7]): 0.841; NF-kB SEAP reporter activity (RAW-Dual [2]; [8]): 1.01

With `CC(C)NC(=O)C1CCC(n2c(=NC(=O)c3ccc(F)cc3)[nH]c3ccc(CN4CCC(C(C)(C)O)CC4)cc32)CC1` (stereo unspecified) as the molecule, how does the “NF-kB SEAP reporter activity” value (RAW-Dual [2]; [7]) read?
The value was 1.44.

And the “NF-kB SEAP reporter activity” value (RAW-Dual [2]; [8])?
Its value is 0.822.

Which “NF-kB SEAP reporter activity” value (RAW-Dual [3]; agonist: LPS (TLR4) 0.1 ug/mL) does the source give for `CC(C)NC(=O)C1CCC(n2c(=NC(=O)c3ccc(F)cc3)[nH]c3ccc(CN4CCC(C(C)(C)O)CC4)cc32)CC1` (stereo unspecified) (library stock concentration (final ~1000-fold dilution): 10 mM) here?
The value was 1.17.

What about the “NF-kB SEAP reporter activity” value (RAW-Dual [3]; [4]) of the same molecule?
The value was 0.713.

What about the “NF-kB SEAP reporter activity” value (RAW-Dual [3]; [5]) of the same molecule?
Its value is 1.24.

And the “NF-kB SEAP reporter activity” value (RAW-Dual [3]; [6])?
Its value is 2.16.
